Screening results as filed in PubChem.
KCNH2 3.1 block: qHTS for Inhibitors of KCHN2 3.1: Mutant qHTS; 0.95% of 340,000 active; U2OS KCNH2 3.1, thallium flux FluxOr; hits give low values; Potassium voltage-gated channel subfamily H member 2, brain isoform KCNH2 3.1 (human); AID 720553, 2013; activity change, % (tested at about 1.8 µM);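 active = maximum activity change below -70%; inconclusive = maximum activity change from -70% to -50%; inactive = maximum activity change above -50%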;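 also: thallium influx rate constant from kinetic fluorescence after stimulation buffer; % is scaled to controls: 0 for no effect and ±100 for the full control effect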
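FluxOr-based Tl+ influx in U2OS cells transduced with KCNH2 3.1 virus; rate constants normalized to DMSO controls.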
A-T KAP1 phos: qHTS Assay for Identifying a Potential Treatment of Ataxia-Telangiectasia | F2112 A-T fibroblasts, KAP-1 phosphorylation AlphaLISA; neocarzinostatin DNA damage 30 min before lysis | Potency, µM (top dose mostly 57.5 µM), without a hit: at the top dose activation, usual class: activators | 0.19% of 320,000 active; also: potency is read from the fitted curve at half-maximal effect; % of control where 0% means no effect; nearly all actives have a fitted effect of over 45% in size
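ATM-like activity read as KAP-1 phosphorylation via AlphaLISA donor/acceptor antibody pairs after lysis and 6 hr at 25C. Cells were ATM-null patient fibroblasts (F2112, hTERT), dosed 60 min, then exposed to the DSB inducer NCS for 30 min.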
12-LOX inh: Primary qHTS assay for inhibitors of human arachidonate 12S-lipoxygenase (ALOX12): Round 2. Polyunsaturated fatty acid lipoxygenase ALOX12 (Homo sapiens), P18054. purified 12hLO, xylenol orange hydroperoxide absorbance. Potency, µM (doses to about 108 µM), without a hit: at the top dose activity change, negative = inhibition, most hits filed as inhibitors. 1.1% of 580,000 active; also: potency is read from the fitted curve at half-maximal effect; % is scaled to controls: 0 for no effect and ±100 for the full control effect
Target sequence (P18054 whole entry, looked up): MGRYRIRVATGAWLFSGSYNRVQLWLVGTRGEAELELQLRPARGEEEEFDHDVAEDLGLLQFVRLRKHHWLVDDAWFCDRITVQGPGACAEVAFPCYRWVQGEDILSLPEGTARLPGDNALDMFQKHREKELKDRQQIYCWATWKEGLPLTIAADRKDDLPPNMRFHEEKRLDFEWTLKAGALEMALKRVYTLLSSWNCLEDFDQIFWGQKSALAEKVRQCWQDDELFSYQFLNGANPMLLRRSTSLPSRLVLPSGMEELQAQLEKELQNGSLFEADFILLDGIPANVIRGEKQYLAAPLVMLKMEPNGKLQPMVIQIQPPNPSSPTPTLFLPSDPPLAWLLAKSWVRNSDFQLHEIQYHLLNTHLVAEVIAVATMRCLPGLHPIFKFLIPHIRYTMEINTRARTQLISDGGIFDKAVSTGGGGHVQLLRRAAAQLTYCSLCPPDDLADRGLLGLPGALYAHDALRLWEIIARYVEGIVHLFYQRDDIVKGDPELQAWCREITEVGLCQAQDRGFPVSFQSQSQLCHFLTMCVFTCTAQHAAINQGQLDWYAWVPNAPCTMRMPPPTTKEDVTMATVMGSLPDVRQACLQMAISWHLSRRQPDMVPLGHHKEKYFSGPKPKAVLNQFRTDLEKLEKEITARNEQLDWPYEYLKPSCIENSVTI
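Purified human 12hLO at 150 nM in 25 mM Hepes, 0.01% Triton X-100, pH 7.0, preincubated 15 min at room temperature with compound. Reaction started with 40 uM arachidonic acid, 30 min at room temperature. Hydroperoxide measured by Fe-xylenol orange, 573/405 nm absorbance ratio.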
hERG WT inh: qHTS for Inhibitors of KCHN2 3.1: Wildtype qHTS | Voltage-gated inwardly rectifying potassium channel KCNH2 (Homo sapiens), Q12809 | 0.37% of 340,000 active | AID 720551, 2013 | activity change, % at 1.84 µM | U2OS, BacMam KCNH2, thallium flux FluxOr; hits give low values;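 active = maximum activity change below -70%; inconclusive = maximum activity change between -70% and -50%; inactive = maximum activity change above -50%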; also: % is scaled to controls: 0 for no effect and ±100 for the full control effect
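U2OS cells were transduced with wild-type KCNH2 virus (2.03 x 10^8 / mL) for 4 h at room temperature, then cultured overnight at 37 C. Thallium flux was read with FluxOr dye. Rate constants were normalized to DMSO controls.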
* marks the source's active call; other numbers are inactive results; ? = inconclusive; / = no result given; ! = a repeat was not active. Sampled rows, rich in hits. Any-hit rate of the full collection: about 1.8%. Unless noted, calls follow the shape of the dose curve; as a rule, active = well fitted curve in the direction sought with a large enough effect; inconclusive = small, poorly fitted or top-dose-only effect, or another doubt; inactive = no such curve, though single readings can be large; an effect the other way counts as inactive or inconclusive.

SMILES | KCNH2 3.1 block | A-T KAP1 phos | 12-LOX inh | hERG WT inh
COc1ccc(Oc2coc3cc(OC(=O)c4cccc(Cl)c4)ccc3c2=O)cc1 | / | / | 26% | /
Cc1ccc(N(CC2=NCCN2)c2cccc(O)c2)cc1 | -80*! | 2% | 1% | -31
CC(Nc1ccc(Cl)cc1)c1cc(Cl)ccc1O (stereo unspecified) | 2 | -3% | ? | 0
Cc1nc2ccccc2cc1C(=O)O | -27 | 0% | 7.9µM*! | 4
Cc1ccn(CCC(=O)O)n1 | 12 | 6% | -14% | 5
CCOc1ccc(CSCCNC(=S)Nc2ccccc2)cc1 | -13 | 2% | 45µM* | 1
CCC(C)Sc1ccc(-c2nc3ccc(C)cn3c2NC2CCCCC2)cc1 (stereo unspecified) | -16 | 36% | / | 3
COc1cccc(OCCn2cc(C(=O)c3ccco3)c3ccccc32)c1 | 16 | -1% | 2% | -3
CCc1nnc(NC(=O)CSc2nc3cc4c(cc3cc2C)OCCO4)s1 | 5 | -4% | -13% | -17
O=Cc1ccc(OCc2ccccc2)cc1 | / | / | -11% | /
O=S(=O)(Nc1cc2nc3ccccc3nc2n1Cc1ccccc1)c1ccc(Cl)cc1 | 9 | 25µM* | 45µM* | -15
CN(C)c1cc(N2CCCC(NC(=O)Cc3cccs3)C2)ncn1 (stereo unspecified) | / | / | 0% | /
COc1ccc(C)cc1NC(C)C(=O)NC(=O)NC1CCCCC1 (stereo unspecified) | -97* | -1% | ? | -3
Cc1noc(CC2CCOC3(CCN(C(=O)c4cc(-c5ccc(F)cc5)n[nH]4)CC3)C2)n1 (stereo unspecified) | / | / | 84% | /
O=Cc1[nH]c2ccccc2c1N(C(=O)CCl)c1ccc([N+](=O)[O-])cc1 | -8 | -8% | 40µM* | 5
COc1ccc(/C=N/NC(=S)NCCc2ccccc2)cc1 | 2 | -15% | ? | 1
Cc1cccc2[nH]c(CNC(=O)C3CCC(=O)N(CC4CCCCC4)C3)nc12 (stereo unspecified) | / | / | 73% | /
CC(=O)Nc1ccc(N2C(=O)c3ccc(S(=O)(=O)c4ccc(C(=O)O)cc4)cc3C2=O)cc1 | 22 | 12% | -13% | -168*
CCCCCCCC/C=C\CCCCCCCC(=O)NCCc1ccc(O)c(O)c1 | -9 | 7% | 5.6µM*! | -15
Cc1nc(NC(C)(C)C)sc1C(=O)Nc1ccccc1 | / | / | -26% | /
Cc1ccc(-c2nc(CSc3n[nH]c(N)n3)no2)cc1 | / | / | 1% | /
O=C1CC(c2ccccc2)c2ncn(-c3cc(F)ccc3F)c2N1 (stereo unspecified) | / | / | 5µM* | /
Cc1ccc(S(=O)(=O)N2CCN(c3ccnc4cc(Cl)ccc34)CC2)cc1C | 18 | 3% | -1% | 1
O=C(NCc1cccc(Cl)c1)c1ccc(-n2cncn2)c2ccoc12 | / | / | -15% | /
Cc1ccc2oc(=O)n(CC(=O)N3CCOCC3)c2c1 | -8 | 5% | ? | -142*
SMILES | KCNH2 3.1 block | A-T KAP1 phos | 12-LOX inh | hERG WT inh
Cc1coc2c1C(=O)C(=O)c1c-2ccc2c1CCCC2(C)C | 1 | 9% | 24µM*! | -1
O=C(O)CCCC(=O)NNC(=O)c1cccc(Br)c1 | -98* | 1% | -10% | 6
COc1c(C)cc(Br)cc1C(=O)Nc1ccccc1N1CCN(C(=O)c2ccccc2)CC1 | -4 | -2% | -9% | 2
CNC(=S)NNC(=O)c1ccc(C(C)C)cc1 | / | / | 37% | /
COc1ccc(/C=C/C(=O)NCCCN2CCCCCC2)cc1 | -4 | -8% | -18% | 13
CC(=O)/C(N=Nc1nc2c([nH]1)c(=O)n(C)c(=O)n2C)=C(\C)O | 4 | 7.1µM* | 456% | 6
COc1ccc(/C=C/CN2CC(=O)N(c3ccccc3C#N)CC2C)cc1 (stereo unspecified) | / | / | -30% | /
Cn1nc(C2CCN(C(=O)c3ccccc3)CC2)c2c1CCOC2 | / | / | 6% | /
CCOC(=O)c1sc(NC(=O)CCCC(=O)O)c(C#N)c1C | / | / | 6.3µM* | /
CCN1CCN(CCNC(=O)c2ccc3c(c2)N(Cc2ccc(F)cc2)C(=O)/C(=C/c2ccccc2)S3)CC1 | -88* | 10% | 24% | -20
CCn1cc(S(=O)(=O)CC(=O)Nc2cc(C)ccc2C)c2ccccc21 | -118* | 16% | 44% | 3
CC(C)(C)N(CC#CCC(O)(c1ccccc1)c1ccccc1)CCO | 4 | 2% | 7.9µM* | 0
COc1ccc(/C=C2\SC(=S)N(CCC(=O)Nc3ccccc3C(=O)O)C2=O)cc1 | -6 | 4% | 0% | 1
CCOc1ccc(NC(=O)c2n[nH]c(=O)c3ccccc23)cc1OC | / | / | -57% | /
CCc1cccc(CC)c1NC(=O)C(NS(=O)(=O)c1cccs1)c1ccccc1 (stereo unspecified) | -3 | -2% | -13% | -8
CC(C)Cn1c(N2CCN(CC(=O)Nc3ccc(Cl)cc3)CC2)nc2ccccc21 | -74* | 2% | 0% | -16
COc1ccccc1S(=O)(=O)N(C)C[C@@H]1Oc2cc(C#CCC(C)C)ccc2S(=O)(=O)N([C@H](C)CO)C[C@@H]1C | -1 | / | 0% | 5
CCCCNC(=O)c1cc2cc(C)ccc2[nH]1 | / | / | 41% | /
Cc1cc(C)c2c(N)c(-c3ccc(C#N)cc3)sc2n1 | / | / | 4µM* | /
c1ccc(-c2nc(NCc3ccco3)c3oc4ccccc4c3n2)cc1 | -1 | 6% | 7.1µM* | 3
CC1CCN(CCc2nc3cc(NC(=O)COc4ccc(Cl)cc4)ccc3n2C)CC1 | -96* | -6% | 0% | 11
CCCCCCSc1ccc(-c2nc3ccc(C)cn3c2NCc2ccccc2)cc1OC | -91* | ? | ? | -20
CCOc1nc(Nc2ccc(F)cc2)nc(N2CCN(c3ccc(OC)cc3)CC2)n1 | ? | 2% | 21% | -3
CCOc1cc(C(c2c(C)[nH]n(-c3ccccc3)c2=O)c2c(C)[nH]n(-c3ccccc3)c2=O)ccc1O | / | / | 0% | /
O=C(COC(=O)c1c2c(nc3ccccc13)/C(=C/c1ccco1)CC2)NC1CCCC1 | 1 | 0% | 25µM* | 3
Cc1occc1C(=O)OCC(=O)c1sc2ccccc2c1C | / | / | 32µM* | /
CC(=O)c1ccc(CC(=O)O)s1 | / | / | -70% | /
Cc1cc(Cl)ccc1-c1nc(NCc2ccccc2)nc2ccsc12 | / | / | 40µM* | /
O=C(NN1C(=O)c2ccccc2NC1c1ccco1)c1ccccc1 (stereo unspecified) | 9 | 2% | 481% | -11
